# From PubChem BioAssay AID725 (NMMLSC, 2007)
# Out of some 1,300 compounds screened, fewer than 10 were called active. How the calls were made is not given here. Not all results are given here.
# Molecular target: N-formyl peptide receptor 2 (Homo sapiens) (UniProt P25090)
# Test: FPRL1 fluorescent ligand binding inhibitors, primary screen, selectivity assay for FPR ligand SAR project, cell-based, flow cytometry, HTS counterscreen (AID 725)
# Settings: FPRL1-expressing cells, hits give high values, concentration not given here
# Sequence of N-formyl peptide receptor 2 (Homo sapiens) (P25090 whole entry, looked up): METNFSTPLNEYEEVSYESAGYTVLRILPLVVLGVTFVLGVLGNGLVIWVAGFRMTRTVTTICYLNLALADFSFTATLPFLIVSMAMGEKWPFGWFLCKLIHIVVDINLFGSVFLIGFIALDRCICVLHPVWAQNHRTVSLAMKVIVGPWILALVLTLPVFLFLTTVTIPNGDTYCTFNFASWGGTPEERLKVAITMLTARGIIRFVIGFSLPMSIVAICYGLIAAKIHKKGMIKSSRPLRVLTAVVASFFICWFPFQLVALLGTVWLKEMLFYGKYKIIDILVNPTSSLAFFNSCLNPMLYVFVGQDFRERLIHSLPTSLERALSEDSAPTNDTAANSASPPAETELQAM
row,Structure (SMILES),inhibition
1,O=C(c1ccc(Br)cc1)N(Cc1ccco1)Cc1ccccc1F,27.5% (inactive)
2,CCOC(=O)c1c(NC(=O)c2ccccc2C)sc2c1CCC(CC)C2 (configuration not stated),-9.3% (inactive)
3,CC(C)OC(=O)c1c(NC(=O)C2CCCCC2)sc2c1CCCC2,-2.7% (inactive)
4,Cc1ccc(S(=O)(=O)NC(CC(=O)O)c2cccc(Cl)c2)c(C)c1 (configuration not stated),-6.5% (inactive)
5,COc1cc(C)nc(N(CCC(C)C)S(=O)(=O)c2ccc(C)cc2)n1,-7.7% (inactive)
6,COC(=O)c1c(NC(=O)c2cccc(Br)c2)sc(C)c1C,3.3% (inactive)
7,CC(C)CCN(Cc1ccco1)C(=O)c1noc2c1CCCC2,-3% (inactive)
8,Cc1ccc2c(c1)oc(=O)n2C(=O)COc1ccccc1,4.9% (inactive)
9,CCn1c2c(c(=O)n3ncc(C(=O)O)c13)CN(Cc1ccccc1)CC2,9.1% (inactive)
10,O=C(O)CCN1C(=O)C(=O)/C(=C(/O)c2ccccc2)C1c1ccccc1[N+](=O)[O-] (configuration not stated),1.1% (inactive)
11,O=C1C(=O)N(c2ccc(Br)cc2)C(c2ccc(Br)cc2)/C1=C(/O)c1ccccc1 (configuration not stated),0.2% (inactive)
12,CCOc1ccc(N(C)C(=O)[C@H]2[C@@H]3C[C@@H]4[C@H]2C(=O)O[C@@H]4C3)cc1,19.5% (inactive)
13,O=C(C(Cc1ccccc1)N1Cc2ccccc2C1=O)N1CCOCC1 (configuration not stated),-13.3% (inactive)
14,COc1ccc(C2C(C(=O)N3CCCC(C)C3)c3ccccc3C(=O)N2C)cc1 (configuration not stated),2.3% (inactive)
15,COc1ccc(C2C(C(=O)c3ccco3)=C(O)C(=O)N2c2nnc(C)s2)cc1OC (configuration not stated),1.1% (inactive)
16,Cc1onc(-c2c(Cl)cccc2Cl)c1C(=O)NC1CCCCC1,-7.3% (inactive)
17,CCOC(=O)c1c(NC(=O)c2ccccc2OCC)sc2c1CCCC2,-11.3% (inactive)
18,Cc1ccc(C2/C(=C(\O)c3ccccc3)C(=O)C(=O)N2CCN2CCNCC2)cc1 (configuration not stated),7.6% (inactive)
19,O=C1O[C@@H]2C[C@H]3C[C@@H]2[C@@H]1[C@H]3C(=O)N1CCc2ccccc21,-14.7% (inactive)

row,Structure (SMILES),inhibition
1,COc1ccc(-c2c(C)[nH]n3c(=O)c4c(nc23)CCCC4)cc1,-4.2% (inactive)
2,COC(=O)c1c(NC(=O)c2cccc(C)c2)sc2c1CCC(C)C2 (configuration not stated),-8.1% (inactive)
3,O=C(CCCC(=O)c1ccccc1)Nc1cc(F)ccc1F,-27.4% (inactive)
4,COc1ccc(Br)cc1CNC(=O)Cn1ncc2ccccc21,-17.2% (inactive)
5,CN1C(=O)C2(/C(=C(/O)c3ccccc3)C(=O)C(=O)N2CC2CCCO2)c2ccccc21 (configuration not stated),-3.7% (inactive)
6,COc1ccc(OC)c(C2SCCN2S(=O)(=O)c2ccc(C)cc2)c1 (configuration not stated),6.1% (inactive)
7,CCCCn1c(=O)c2c(nc3n2CCN3Cc2ccco2)n(C)c1=O,-0.5% (inactive)
8,COc1cccc(C2C(C(=O)c3cc4ccccc4o3)=C(O)C(=O)N2CCN2CCOCC2)c1 (configuration not stated),2.7% (inactive)
9,COc1ccccc1C(=O)NC(C)c1nc2ccccc2n1Cc1ccccc1C (configuration not stated),-0.5% (inactive)
10,CCOc1ccc(C2/C(=C(/O)c3ccccc3)C(=O)C(=O)N2c2ccc(C)c(Br)c2)cc1 (configuration not stated),1.2% (inactive)
11,CCOc1ccccc1C(=O)N(Cc1ccc(Cl)cc1)Cc1ccco1,-14.6% (inactive)
12,CCCN(C(=O)[C@H]1[C@@H]2C[C@@H]3[C@H]1C(=O)O[C@@H]3C2)c1ccccc1OCC,9.1% (inactive)
13,CCOC(=O)C(CC)Oc1ccc2c(=O)c(-c3ccc(OC)c(OC)c3)c(C(F)(F)F)oc2c1 (configuration not stated),7.8% (inactive)
14,CCC(=O)N1c2ccccc2CC1C(=O)N1CCN(CC)CC1 (configuration not stated),5.1% (inactive)
15,O=C1C(=O)N(CCN2CCOCC2)C(c2ccncc2)/C1=C(\O)c1ccccc1 (configuration not stated),0.7% (inactive)
16,COc1ccc(OC)c(C2/C(=C(\O)c3ccccc3)C(=O)C(=O)N2CCC(=O)O)c1 (configuration not stated),-4.7% (inactive)
17,CCCCn1c(=O)c2oc3ccccc3c2n(Cc2ccccc2F)c1=O,-2.7% (inactive)
18,O=C1C(=O)N(Cc2cccnc2)C(c2ccc(F)cc2)/C1=C(\O)c1ccccc1 (configuration not stated),6.7% (inactive)
19,CC(C)c1ccc(CN(Cc2ccco2)C(=O)c2ccc(F)cc2)cc1,-3.3% (inactive)

row,Structure (SMILES),inhibition
1,COCCCN1C(=O)C(=O)/C(=C(/O)c2ccccc2)C1c1ccc(Br)cc1 (configuration not stated),3.8% (inactive)
2,Cc1cc(C)cc(N2C(=O)N(c3ccccc3Cl)C3CS(=O)(=O)CC32)c1 (configuration not stated),2.6% (inactive)
3,O=C(O)CCN1C(=O)C(=O)/C(=C(/O)c2ccccc2)C1c1ccc(Br)cc1 (configuration not stated),-4.1% (inactive)
4,COC(=O)c1c[nH]n2c(=O)c3c(nc12)C(=O)N(Cc1ccccc1)C3,-4.5% (inactive)
5,COc1cccc(OC)c1C(=O)Oc1ccc2c(=O)c(Oc3ccc4ccccc4c3)c(C(F)(F)F)oc2c1,4.4% (inactive)
6,Cc1ccc(N2C(=O)C(=O)/C(=C(\O)c3ccc(Cl)cc3)C2c2cccnc2)cc1Br (configuration not stated),4.5% (inactive)
7,CCC(=O)Oc1ccc2c(C)c(Cc3ccccc3)c(=O)oc2c1C,-5.7% (inactive)
8,Cc1cccc(C(CC(=O)O)NS(=O)(=O)c2ccc(C)cc2C)c1 (configuration not stated),-12.7% (inactive)
9,CCN1C(=O)C(O)(CC(=O)c2ccc3c(c2)OCO3)c2ccccc21 (configuration not stated),-4.3% (inactive)
10,CCOc1cc(C2C(C(=O)c3ccco3)=C(O)C(=O)N2CC2CCCO2)ccc1O (configuration not stated),0.5% (inactive)
11,O=C(c1ccccc1Br)N(Cc1ccc(F)cc1)Cc1ccco1,-2% (inactive)
12,CCN(CC)Cc1c(O)ccc2c(=O)c(-c3ccc(OC)c(OC)c3)c(C(F)(F)F)oc12,-8.6% (inactive)
13,Cc1cccc(N2C(=O)CSC2c2cccc(F)c2)c1 (configuration not stated),-31.8% (inactive)
14,CN(C)c1ccc(C2C(C(=O)c3ccco3)=C(O)C(=O)N2CC2CCCO2)cc1 (configuration not stated),-0.8% (inactive)
15,Cc1cc(C)nc(/N=C(/NC(=O)c2ccccc2)Nc2cccc(Cl)c2)n1,-4.7% (inactive)
16,O=C1C(=O)N(CCCN2CCOCC2)C(c2ccc(Cl)cc2)/C1=C(\O)c1ccccc1 (configuration not stated),6.2% (inactive)
17,Cc1ccc(C)c(Cn2c(=O)cc(C)c3c(C)nn(-c4ccccc4)c32)c1,-16.2% (inactive)
18,CC1CCN(Cn2nc(-c3ccco3)n(-c3ccccc3)c2=S)CC1,6.9% (inactive)
19,COc1cccc(Cn2c(=S)[nH]c3c(oc4ccccc43)c2=O)c1,3% (inactive)
